HPGD block – qHTS Assay for Inhibitors of HPGD (15-Hydroxyprostaglandin Dehydrogenase); Potency, µM, for inactives: top-dose activity change, negative = inhibition, most hits filed as inhibitors; hit rate 4.3% among 150,000; purified HPGD, NADH fluorescence kinetic, PGE2 substrate; active = well fitted inhibition curve with a large enough effect, not every such curve was filed as active; inconclusive = small, poorly fitted or top-dose-only effect, or another doubt; inactive = no such curve, though single readings can be large or run the other way; also: % is scaled to controls: 0 for no effect and ±100 for the full control effect
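20 nM HPGD preincubated 15 min at room temperature with compound in 50 mM Tris-HCl pH 8, 0.01% Tween 20. Started with 1 mM NAD+ and 30 uM prostaglandin E2; NADH fluorescence (360/450 nm) read 5 times over 30-s intervals, last minus first.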
HTT ATP protect – qHTS Multiplex Assay to Identify Dual Action Probes in a Cell Model of Huntington: Cytoprotection (ATP); PC12 HTT-Q103 induced, cytoprotection, ATP luminescence, 40 h; hit rate 0.14% among 230,000; Potency, µM (doses to about 56.4 µM), without a hit: cytoprotection (ATP increase), actives largely listed as activators; also: % of control where 0% means no effect; nearly all actives have a fitted effect of over 45% in size
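Quantitative HTS on tebufenozide-induced (100 nM) PC12 cells expressing HTTQ103 exon 1–GFP; compounds tested as a concentration series; survival measured via cellular ATP.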
KinaseGlo FLuc – Counterscreen for Luciferase (Kinase-Glo TM) Inhibition | Luciferin 4-monooxygenase (Photuris pensylvanica), Q27757 | Kinase-Glo luciferase, ATP luminescence, 8 min | Potency, µM (highest dose often 38.3 µM), for the others: at the highest dose activity change, negative = inhibition, actives largely listed as inhibitors | hit rate 0.28% among 200,000; also: % is scaled to controls: 0 for no effect and ±100 for the full control effect; nearly all actives have a fitted effect of over 60% in size
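Kinase-Glo luciferase light output from ATP and luciferin was measured with 10 uM ATP, within the enzyme's linear range. Buffer: 50 mM imidazole pH 7.2, 50 mM KCl, 7 mM MgCl2, 0.01% Tween 20, 0.05% BSA; luminescence read after 8 min at ambient temperature.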
ALDH1A1 inh – qHTS Assay for Inhibitors of Aldehyde Dehydrogenase 1 (ALDH1A1) | hit rate 7.3% among 220,000 | Potency, µM (top dose mostly 75.3 µM), for inactives: at the top dose activity, negative = inhibition, hits mostly inhibitors | Purified ALDH1A1, NADH fluorescence, propionaldehyde substrate; active = well fitted inhibition curve with a large enough effect, not every such curve was filed as active; inconclusive = small, poorly fitted or top-dose-only effect, or another doubt; inactive = no such curve, though single readings can be large or run the other way;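 also: plate controls were no enzyme wells and a reference inhibitor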
Target sequence (P00352 whole entry, looked up): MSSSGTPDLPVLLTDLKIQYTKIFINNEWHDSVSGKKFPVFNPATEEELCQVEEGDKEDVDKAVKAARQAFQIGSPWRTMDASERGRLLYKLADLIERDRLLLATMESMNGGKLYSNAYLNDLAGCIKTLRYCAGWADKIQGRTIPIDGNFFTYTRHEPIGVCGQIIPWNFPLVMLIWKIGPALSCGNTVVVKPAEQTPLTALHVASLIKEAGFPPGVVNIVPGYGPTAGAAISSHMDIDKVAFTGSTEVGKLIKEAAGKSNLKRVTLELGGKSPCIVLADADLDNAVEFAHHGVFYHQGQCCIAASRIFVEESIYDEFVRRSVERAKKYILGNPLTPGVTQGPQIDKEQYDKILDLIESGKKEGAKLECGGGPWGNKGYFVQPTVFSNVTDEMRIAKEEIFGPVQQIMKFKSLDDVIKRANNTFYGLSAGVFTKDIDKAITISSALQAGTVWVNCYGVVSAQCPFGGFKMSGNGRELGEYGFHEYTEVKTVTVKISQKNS
LMNA splice mod – qHTS Assay for Modulators of Lamin A Splicing; hit rate 0.01% among 200,000; Potency, µM (highest dose often 46.1 µM), without a hit: at the highest dose ratio change, negative = inhibition, actives largely listed as inhibitors; HeLa LMNA splicing GFP/RFP minigene ratio, 48 h; AID 1487, 2009; active = well fitted inhibition curve with a large enough effect in the signal ratio, with a control signal flat, not every such curve was filed as active; inconclusive = small, poorly fitted or top-dose-only effect, or effect the other way, or a change in a side signal; the % refers to the signal ratio; also: % is scaled to controls: 0 for no effect and ±100 for the full control effect
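S3 HeLa stable clones carrying a lamin A-EGFP splicing minigene plus DsRed2 were seeded at 600 cells/well in Opti-MEM with 2% FBS, pin-dosed and incubated 48 h at 37°C. Acumen cytometry (488 nm) gave the GFP/RFP total-intensity ratio.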
HTT aggregate – qHTS Multiplex Assay to Identify Dual Action Probes in a Cell Model of Huntington: Aggregate Formation (GFP); PC12 HttQ103-GFP aggregates, Acumen cytometry, 40 h; Potency, µM (series often up to 46.1 µM), for the others: top-dose activity change, negative = inhibition, hits mostly inhibitors; hit rate 1.1% among 220,000; AID 1688, 2009; also: % is scaled to controls: 0 for no effect and ±100 for the full control effect; nearly all actives have a fitted effect of over 60% in size
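Using laser scanning cytometry, GFP-positive aggregates were counted after lysis of PC12 cells induced with 100 nM tebufenozide to express HTT exon 1 Q103–GFP. Compounds were tested in titration.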
* = called active by the depositor; [ ] = dose if it differs, or a comment. Compounds with a hit are over-represented: about 9% of the library has one in this group of screens. Unless noted, calls follow the shape of the dose curve; as a rule, active = well fitted curve in the direction sought with a large enough effect; inconclusive = small, poorly fitted or top-dose-only effect, or another doubt; inactive = no such curve, though single readings can be large; an effect the other way counts as inactive or inconclusive. Potency is read from the fitted curve at half-maximal effect.

`O=C(NCc1ccc2c(c1)OCO2)NC1CCCCC1` gave HTT ATP protect 1%[10 µM], KinaseGlo FLuc -1%, ALDH1A1 inh -4%, LMNA splice mod -1%[46 µM] and HTT aggregate -3%[9.22 µM].
Screening COc1ccc(O)c(/C=N/c2sc(C)c(C)c2C#N)c1 returned HPGD block 25µM*, HTT ATP protect -20%, KinaseGlo FLuc -8%, ALDH1A1 inh 10µM*, LMNA splice mod -3% and HTT aggregate 28%.
`CC(C)n1cc(/C=N/NC(=O)COc2cccc3cccnc23)c2ccccc21` gave HTT ATP protect -2%[10 µM], ALDH1A1 inh inconclusive, LMNA splice mod inconclusive and HTT aggregate 0%.
O=C1C2C3C=CC(CNS(=O)(=O)c4ccccc4)(O3)C2C(=O)N1c1ccc(Cl)cc1 (configuration not stated) was read as HPGD block 22µM*, HTT ATP protect 6%[10 µM], KinaseGlo FLuc 0%, ALDH1A1 inh 0.63µM*, LMNA splice mod -2% and HTT aggregate 17%.
Screening COc1ccc(OC)c(C2C(C(C)=O)=C(O)C(=O)N2Cc2cccnc2)c1 (configuration not stated) returned HPGD block -12%, HTT ATP protect -9%[10 µM], KinaseGlo FLuc -1%, ALDH1A1 inh 28µM*, LMNA splice mod -4% and HTT aggregate -5%.
`COC(=O)C1=C(C)N(C2CCCCC2)C(=O)C1` gave HPGD block 2%, HTT ATP protect -6%, KinaseGlo FLuc -6%, ALDH1A1 inh inconclusive, LMNA splice mod 0% and HTT aggregate -9%.
Screening S=C1NC2=C(CCCC2)C2(CCCCC2)N1 returned HPGD block -13%, HTT ATP protect inconclusive, KinaseGlo FLuc 3%, ALDH1A1 inh 0.32µM*, LMNA splice mod -9% and HTT aggregate inconclusive.
CCC/C=N/NC(=O)c1ccccc1O was read as HTT ATP protect -4%[10 µM], KinaseGlo FLuc 0%, ALDH1A1 inh 4%, LMNA splice mod -17%[46 µM] and HTT aggregate -6%[9.22 µM].
`O=C(O)COc1ccc(Br)cc1/C=N/O` gave HPGD block -14%, HTT ATP protect 3%[10 µM], KinaseGlo FLuc 1%, ALDH1A1 inh 3%, LMNA splice mod 1% and HTT aggregate 3%.
For CCOC(=O)CC(=O)Nc1nc2ccccc2s1 the results were HPGD block -5%, HTT ATP protect 1%, KinaseGlo FLuc -3%, ALDH1A1 inh 3%, LMNA splice mod 0% and HTT aggregate 14%.
Screening CCc1ccc(NC(=O)Cn2cnc3c(=O)n(C)c(=O)n(C)c32)cc1 returned HTT ATP protect -60%, KinaseGlo FLuc 0%, ALDH1A1 inh 1% and HTT aggregate -17%.
OCCC1CN(Cc2c(O)ccc3ccccc23)CCN1CCc1ccccc1 (configuration not stated) was read as HTT ATP protect -3%[10 µM], KinaseGlo FLuc 0%, ALDH1A1 inh 11µM*, LMNA splice mod inconclusive and HTT aggregate -4%[9.22 µM].
`COCCn1c(C(C)C)nc2sc3ccccc3c(=O)c2c1=O` gave HPGD block -12%, HTT ATP protect -5%, KinaseGlo FLuc 5%, ALDH1A1 inh 1%, LMNA splice mod 3% and HTT aggregate 1%.
CNC(=S)N1N=C(c2ccc(C)cc2)CC1c1cc(OC)ccc1OC (configuration not stated) was read as HTT ATP protect -24%, KinaseGlo FLuc 1%, ALDH1A1 inh -4%, LMNA splice mod 1%[46 µM] and HTT aggregate 11%.
Screening O=C1CSC(=Nc2ccccc2Cl)N1 returned HPGD block 16µM*, HTT ATP protect -3%, KinaseGlo FLuc 8%, ALDH1A1 inh inconclusive, LMNA splice mod 3% and HTT aggregate 3%.
